The whole screen tested about 48,000 compounds, of which about 13,000 (27%) showed an effect of 50% or more. Some of the results follow.
System: Wolbachia pipientis
Assay: Anti-Wolbachia Cell-Based Screen
Type: functional
Parameters: scale not given: in the data most compounds retested in dose-response had high values
Settings: 5 µM

SMILES	Percent Effect
CS(=O)(=O)NC[C@H]1OC[C@@H]2CCN(CCc3ccccc3)C[C@@H]21.O=C(O)C(F)(F)F	101.5%
CCO[C@H]1CC[C@H]2[C@H]1OCCN2CCOCc1ccccc1.O=C(O)C(F)(F)F	-37.65%
CCN(C)c1ccc(C(=O)NCCCc2ccccn2)cn1	1.401%
CS(=O)(=O)N1CCOC2(CCN(c3ncccn3)CC2)c2ccccc21	-2.489%
CC(C)Nc1cc(-c2c[nH]nc2C2CCN(C(=O)C3CCC3)C2)ccn1 (centres undefined)	269%
COc1ccc(NC(=O)N2CCC3(CC2)NC(=O)CC3C(=O)O)c(C)c1 (centres undefined)	2.707%
CCOC(=O)CNC(=O)N1CCOC(CCc2ccccc2)C1 (centres undefined)	-4.892%
CC(C)NC(=O)CC1COC2(CCN(Cc3ccco3)CC2)C1 (centres undefined)	109.8%
O=C(N[C@@H]1CCN(C(=O)c2cc[nH]c2)C[C@H]1O)c1ccccn1	16.73%
Cc1ccc(CNC(=O)CN(CCC(N)=O)c2ccc(F)cc2)cc1	105.8%
CC(=O)N1CCc2c(nc(-c3ccccn3)nc2N(C)CC(O)CO)C1 (centres undefined)	1.269%
CC(C)Cc1ncc2c(n1)CN(C(=O)c1ccc(Cn3ccnc3)o1)C2	-18.35%
Cc1cccc2[nH]c(C3CCCN(Cc4ccccc4C(=O)O)C3)nc12 (centres undefined)	94.13%
CCc1nc(NC(=O)N(C)Cc2ccoc2)nn1C	2.955%
Cc1nnc(C[C@@H]2COC[C@H]3CN(C(=O)c4ccco4)C[C@@H]23)o1	-16.71%
Cn1ccnc1CN1CCC2(CC(=O)N(c3ccsc3)C2)C1.O=C(O)C(F)(F)F (centres undefined)	6.522%
Nc1nccc(C2CCN(CC3CC3)C2)n1 (centres undefined)	123.6%
CCOCC1CN(S(C)(=O)=O)Cc2ncn(CC3CC3)c21 (centres undefined)	-5.705%
c1ccc(CN2C[C@H]3CC[C@@H]2CN(Cc2nnc(C4CC4)o2)C3)cc1	2.015%
Cc1nn(CC(C)C)c(N(C)C)c1CNCCS(C)(=O)=O	-9.669%
COc1cccc(C(C(=O)O)N2CCCN(C3CCCC3)CC2)c1OC (centres undefined)	17.91%
Cn1ccc(CN2CCC3(CC2)CC(Nc2cnccn2)CO3)n1.O=C(O)C(F)(F)F (centres undefined)	4.568%
N#Cc1ccc(NCCC2CCN(CC(F)(F)F)CC2)nc1	-12.29%
N#Cc1ccsc1NC(=O)CN1CCn2c(nnc2C2CC2)C1	118.5%
